Assay outcomes (PubChem BioAssay)
Tau fluor counter – counter-screen for tau fibril formation inhibitors | hit rate 0.93% among 280,000 | Potency, µM (titrated, usually from 57.7 µM), inactives show top-dose activity change, negative = decrease | AID 1463 | tau K18 P301L Alexa594 fluorescence, heparin fibrillization; also: nearly all actives have a fitted effect of over 55% in size
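Human tau K18 P301L (15 uM unlabeled, 0.24 uM Alexa 594-labeled) in 100 mM sodium acetate pH 7 with 20 uM heparin, 6 hr at 37 C. ThT 30 uM added, 1 hr ambient; Alexa 594 FP and total fluorescence read at 555/632 nm.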
Tau ThT inhib – blocks human tau fibril formation measured by thioflavin T. P10636. recombinant tau K18 P301L, heparin-induced fibrillization, ThT fluorescence. Potency, µM (doses to about 57.4 µM), inactives show top-dose activity, negative = inhibition, hits mostly inhibitors. hit rate 2.1% among 270,000. AID 1460; also: nearly all actives have a fitted effect of over 55% in size
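ThT emission at 510 nm, taken 1 hr after adding 30 uM dye, quantifies aggregates formed when 20 uM heparin acts on human tau K18 P301L for 6 hr at 37 C.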
Gal4-VP16 FLuc – Gal4-VP16 reporter inhibition counter-screen; Drosophila S2 Gal4-VP16 UAS-luciferase, luminescence, 20 h; Potency, µM (titrated, usually from 53.6 µM), inactives show at the top dose activity, negative = inhibition, hits mostly inhibitors; hit rate 3.5% among 310,000; AID 2546;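 also: Gal4-VP16 expression switched on by copper sulfate through the metallothionein promoter; nearly all actives have a fitted effect of over 50% in size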
Tau FP inhib – inhibitors of human tau fibril formation; P10636; K18 P301L tau heparin fibrillization, Alexa594 FP, 6 h; Potency, µM (series often up to 57.7 µM), inactives show at the highest dose activity, negative = inhibition, usual class: inhibitors; hit rate 0.39% among 280,000; AID 1468; also: nearly all actives have a fitted effect of over 55% in size
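Heparin (20 uM) drove fibril formation of recombinant tau K18 P301L, 15 uM unlabeled with 0.24 uM Alexa 594 label, for 6 hr at 37 C in 100 mM sodium acetate pH 7. Fluorescence polarization (555/632 nm) read 1 hr after 30 uM ThT.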
RORg inh – inhibitors of mouse ROR gamma transcriptional activity; P51450; Drosophila S2 Gal4-RORgamma UAS-luciferase reporter, 20 h; Potency, µM (doses to about 53.6 µM), for inactives: at the highest dose activity change, negative = inhibition, usual class: inhibitors; hit rate 5.4% among 310,000; AID 2551; also: nearly all actives have a fitted effect of over 60% in size
Target sequence (P51450 whole entry, looked up, the tested form may be a part): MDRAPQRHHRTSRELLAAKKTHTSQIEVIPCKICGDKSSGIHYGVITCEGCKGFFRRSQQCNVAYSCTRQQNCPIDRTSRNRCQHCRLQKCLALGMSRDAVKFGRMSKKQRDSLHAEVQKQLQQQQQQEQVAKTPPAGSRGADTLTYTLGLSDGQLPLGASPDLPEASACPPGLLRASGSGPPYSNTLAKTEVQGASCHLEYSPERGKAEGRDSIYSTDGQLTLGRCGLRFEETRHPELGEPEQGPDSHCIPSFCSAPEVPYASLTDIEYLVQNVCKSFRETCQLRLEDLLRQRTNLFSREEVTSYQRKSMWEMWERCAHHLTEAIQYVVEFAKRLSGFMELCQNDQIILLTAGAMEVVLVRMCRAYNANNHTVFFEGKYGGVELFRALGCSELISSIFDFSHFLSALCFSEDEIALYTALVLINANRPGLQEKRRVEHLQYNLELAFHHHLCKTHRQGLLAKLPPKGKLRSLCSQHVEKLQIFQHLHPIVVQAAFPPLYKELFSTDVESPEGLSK
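ROR gamma transcriptional activity was tracked as Gal4-UAS luciferase output in stably transfected Drosophila Schneider cells, with compound added 1 hr before 700 uM copper sulfate induction and a 20 hr ambient-temperature incubation.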
* marks the source's active call; other numbers are inactive results; ? = inconclusive; · = no result shown; [ ] = another dose, or the depositor's remark. A selection: hits, their analogues and other compounds. The true share with any hit is near 7.3%. Calls follow the shape of the dose curve; as a rule, active = well fitted curve in the direction sought with a large enough effect; inconclusive = small, poorly fitted or top-dose-only effect, or another doubt; inactive = no such curve, though single readings can be large; an effect the other way counts as inactive or inconclusive. % is scaled to controls: 0 for no effect and ±100 for the full control effect; potency is read from the fitted curve at half-maximal effect.

SMILES	Tau fluor counter	Tau ThT inhib	Gal4-VP16 FLuc	Tau FP inhib	RORg inh
Cc1cc(/C=C2/NC(=O)NC2=O)c(C)n1-c1sc2c(c1C#N)CCCC2	?	?	0%	1%	11µM*
N#Cc1cc(C(=O)c2cc(Cl)ccc2O)cn(-c2ccccc2)c1=O	-5%	4%	-15%	-6%	?
C/C(=N\NC(=O)c1ccc(Cl)c(Cl)c1)c1ccc(Br)s1	-12%	?	0.63µM*	-8%	0.63µM*
CCc1cccc(NC(=S)N(CCCN2CCOCC2)C(C)c2cc3cccc(OC)c3o2)c1 (centres undefined)	-15%	-13%	?	7%	11µM*
Cc1ccc(NC(=O)CCSc2nc(-c3ccc4c(c3)OCO4)cc(C(F)(F)F)n2)cc1	?	12%	·	?	·
S=c1[nH]nc(-c2cccnc2)n1/N=C/C=C/c1ccccc1	2%	-7%	?	-2%	4.5µM*
O=C1CC(c2ccccc2)Cc2[nH]c(=O)c(C(=O)Nc3cccc(Cl)c3)cc21 (centres undefined)	10%	6%	·	-2%	·
COc1cccc(-c2cn3c(n2)sc2cc(C(=O)NC4CCCCCC4)ccc23)c1	-11%	?	·	0%	·
Cc1ccc(C)c(NC(=O)Cn2c(=O)oc3cc(S(=O)(=O)NCc4ccccc4)ccc32)c1	-18%	-5%	·	?	·
COc1ccc(-c2cn3nc(N4CCCC(C(=O)NCc5ccc(Cl)cc5)C4)sc3n2)cc1 (centres undefined)	?	?	·	10%	·
COc1cc(NC(=O)Nc2ccccc2)c(OC)cc1NC(=O)CN1CCCCC1	28µM*[quencher]	?	-11%	?	-19%
COc1ccc(C)c2sc(NC(=O)c3cccc(N4C(=O)CCC4=O)c3)nc12	·	·	-1%	·	46%
Cc1ccc([N+](=O)[O-])cc1NC(=O)c1ccccc1	4%	1%	-13%	0%	11%
CC(C)(C)c1ccc(C(=O)NC(=S)NCc2ccco2)cc1	·	·	7.9µM*	·	6.3µM*
COc1ccc(N2CCC(CNC(=S)Nc3cccc(C)c3)C2)cc1 (centres undefined)	14µM*[quencher]	?	5µM*	10%	4µM*
Cc1ccc(-c2nc3ccccc3o2)cc1NC(=S)NC(=O)/C=C/c1ccco1	-15%	?	?	7%	2µM*
CCOc1ccc2nc3sc(C(=O)N4CCN(C)CC4)c(N)c3cc2c1	?	13µM*	16%	9%	24%
CN1CCN(C(c2cccnc2)c2ccc3cccnc3c2O)CC1 (centres undefined)	-3%	8%	-5%	-7%	2%
CCC(=O)Nc1ccc(Cl)c(-c2nc3ccccc3[nH]2)c1	-6%	-2%	·	0%	·
S=C(NCCc1ccccc1)Nc1ccccn1	-1%	-2%	3.2µM*	-1%	1.1µM*
Cc1[nH]n(-c2ccc(Br)cc2)c(=O)c1/C=N/NC(=O)c1ccccc1	·	·	0.13µM*	·	0.28µM*
C=C(C)COc1ccc(-c2n[nH]c(C)c2-c2ccc(OC)c(OC)c2)c(O)c1	14µM*[quencher]	-9%	7.1µM*	-10%	1.4µM*
COc1ccc(NC(=S)NC(=O)c2ccccc2Cl)cc1	-15%	-14%	?	-8%	6.3µM*
O=C(O)CCC(=O)Nc1ccc(N2CCCCCC2)cc1	-11%	-14%	-25%	-8%	2.5µM*
COc1ccc(-c2ccc(/C=C3\C(=O)N(c4ccccc4)N=C3c3ccccc3)o2)c([N+](=O)[O-])c1	?	?	-8%	5%	-17%
COc1cccc(NC(=O)c2cc3ccccc3oc2=O)c1	·	·	10µM*	·	6.3µM*
O=[N+]([O-])c1ccc(Cl)c(/C=N/n2c(C3CCCCC3)n[nH]c2=S)c1	-14%	-1%	-5%	2%	-34%
CCc1nnc(SCc2nc(-c3ccccc3Cl)oc2C)c2cc3sc(C)cc3n12	5%	-3%	·	9%	·
COc1ccc(C(=O)NCCCNC(=O)c2ccc(C)nc2)cc1	·	·	2%	·	26%
Cc1ccc(NC(=O)COc2cccc(/C=C3\SC(=S)N(CCC(=O)O)C3=O)c2)cc1Cl	-13%	13µM*	-28%	-1%	-24%
